The record followed here is PubChem BioAssay (Tox21).

Each structure is given as a SMILES string. Inconclusive results are not listed. A call without a number means that no potency is given here. Calls of active or inactive are those of the source. Calls come from the whole dose curve; as a rule, active = well fitted cell-killing curve with a large enough effect in the repeat runs; inconclusive = weak or mixed curves, or effect the other way; inactive = no such curve, though single readings can be large or run the other way.
Potency is the fitted concentration of half-maximal effect.

The nature of this test: qHTS assay to identify small molecule antagonists of the thyroid receptor (TR) signaling pathway - cell viability counter screen (AID 743064). Note: nearly all actives have a fitted effect of over 50% in size. As to conditions: GH3.TRE-Luc viability, CellTiter-Fluor, 24 h; series mostly up to 70.3 µM. An excerpt:
National Center for Advancing Translational Sciences [NCATS]
NIH Chemical Genomics Center [NCGC]
U.S. Environmental Protection Agency [EPA]
National Institutes of Environmental Health Sciences [NIEHS]
National Toxicology Program [NTP]
U.S. Food and Drug Administration [FDA]
Thyroid receptor (TR), a nuclear hormone receptor, plays an important role in development, proliferation, differentiation, metabolism, brain function, and cardiovascular system. […] To profile the Tox21 10K compound library in TR signaling, a cell-based GH3-TRE-Luc assay (GH3.TRE-Luc cell line, developed by the laboratory of Dr. Albertinka J. Murk, Wageningen University) was used to measure the inhibition of TR. GH3 (rat pituitary tumor) cells stably expressing a TR activity sensor consisting of two TR response elements and a luciferase reporter gene. The cytotoxicity of the Tox21 compound library against the GH3.TRE-Luc cell line was tested in parallel by measuring the cell viability using CellTiter-Fluor assay (Promega, Madison, WI) in the same wells.
Tox21 Assay Protocol Summary:
GH3.TRE-Luc cells were dispensed at 1500 cells/4 uL/well into 1536-well white solid bottom plates using a Multidrop Combi dispenser (Thermo Fisher Scientific Inc., Waltham, MA). After the assay plates were incubated at 37 C for 4 hours, 23 nL of library compound or DMSO controls was transferred to the assay plates by a pintool station (Kalypsys, San Diego, CA), followed by addition of 1 ul of T3 (1 nM, final concentration in the wells) to stimulate TR transactivation. The assay plates were incubated at 37 C for 23.5 h, and then 1 uL of CellTiter-Fluor reagent (Promega, Madision, WI) of measuring cytotoxicity was added to each well using a Bioraptr Flying Reagent Dispenser (FRD) workstation (Beckman Coulter, Indianapolis, IN, USA). The plates were incubated at 37C and 5% CO2 for additional 30 min, and fluorescence intensity was measured by a ViewLux plate reader (PerkinElmer, Shelton, CT).
(In general: In qHTS, concentration-response curves come from the screen itself.)
With `N#CCBr`, the Potency result was “inactive”.

Take `O=C(Nc1ccccc1)c1ccccc1I`: the Potency result was “inactive”.

In the case of `C(CCOCC1CO1)COCC1CO1` (stereo not given), the Potency entry is “inactive”.

In the case of `CCN(CC)C(=O)[C@@H]1C=C2c3cccc4[nH]cc(c34)C[C@H]2N(C)C1`, the Potency entry was “inactive”.

Turning to `CC(CCc1ccccc1)NC(C)C(O)c1ccc(O)cc1` (stereo not given), the Potency was 16.8 µM (active).

In the case of `Cc1coc2c1CCC(C)C2` (stereo not given), the Potency entry was “inactive”.

In the case of `O=[N+]([O-])c1cccc2c([N+](=O)[O-])cccc12`, the Potency result is “inactive”.

As for `CCOC(=O)CP(=O)(OCC)OCC`, the Potency result was “inactive”.

Take `CCOP(=O)(N=C1SCCS1)OCC`: the Potency entry is “inactive”.

`CCOC(=O)/C=C(C)/C=C/C[C@@H](C)CCCC(C)C`: the Potency entry was “inactive”.

As to `[Cl][Sn]([Cl])([Cl])[Cl]`, the Potency entry is “inactive”.

As to `CSc1ccc(C(=O)C(C)(C)N2CCOCC2)cc1`, the Potency entry is “inactive”.

Turning to `COc1ccc2c(c1OC)CN1CCc3cc4c(cc3C1C2)OCO4` (stereo not given), the Potency entry is “inactive”.

On to `Cc1cccc(C#N)c1`, for which the Potency result is “inactive”.

Regarding `CC(COc1ccc(Oc2ccccc2)cc1)Oc1ccccn1` (stereo not given), the Potency result is “inactive”.

Regarding `COC(=O)COc1ccc(Cl)cc1Cl`, the Potency entry was “inactive”.

On to `Cc1nnc2n1-c1sc(CCC(=O)N3CCOCC3)cc1C(c1ccccc1Cl)=NC2`, for which the Potency entry was “inactive”.

In the case of `CCCCc1c(C)nc(NCC)[nH]c1=O`, the Potency entry is “inactive”.

Consider `CCOP(=S)(OCC)Oc1nc(Cl)n(C(C)C)n1`, for which the Potency entry is “inactive”.

As for `CNC(=O)Oc1c(C(C)(C)C)cc(C)cc1C(C)(C)C`, the Potency entry was “inactive”.

As to `COCC(=O)N(c1c(C)cccc1C)N1CCOC1=O`, the Potency entry was “inactive”.

As for `CCCCOP(=O)(O)OCCCC`, the Potency result was “inactive”.

Consider `CCN(Cc1ccc(Cl)nc1)/C(=C/[N+](=O)[O-])NC`, for which the Potency result is “inactive”.

Consider `O=[N+]([O-])c1cc(Cl)c(Cl)c(Cl)c1`, for which the Potency result is “inactive”.

Take `C[C@]12CC[C@H]3[C@@H](CC=C4C[C@@H](O)CC[C@@]43C)[C@@H]1CC[C@@H]2O`: the Potency result was “inactive”.

`BrCCCCCCBr`: the Potency entry was “inactive”.

For `COc1cc(OC)nc(Oc2cccc(Oc3nc(OC)cc(OC)n3)c2C(=O)O)n1`, the Potency entry was “inactive”.

In the case of `CCCSP(=O)(OCC)Oc1ccc(Br)cc1Cl` (stereo not given), the Potency entry is “inactive”.

With `Oc1c(Cl)cccc1Cl`, the Potency entry is “inactive”.

In the case of `CCOP(=S)(OCC)Oc1cc(-c2ccccc2)on1`, the Potency entry is “inactive”.

Consider `CCOP(=S)(OCC)SCSc1ccc(Cl)cc1`, for which the Potency entry was “inactive”.

Consider `O=C1c2ccccc2C(=O)c2ccccc21`, for which the Potency result is “inactive”.

Regarding `COc1ncc(F)c2nc(S(=O)(=O)Nc3c(F)cccc3F)nn12`, the Potency entry is “inactive”.

Take `CNC(=O)O/N=C(\C)SC`: the Potency result is “inactive”.

On to `O=[N+]([O-])c1ccc2c3c(cccc13)CC2`, for which the Potency result is “inactive”.

On to `[As]#[In]`, for which the Potency result was “inactive”.

Regarding `O=C(O)c1ccc2[nH]cc(CCCCN3CC=C(c4ccccc4)CC3)c2c1`, the Potency result is “inactive”.

Turning to `COc1cc(OC)nc(NC(=O)NS(=O)(=O)c2ncccc2C(=O)N(C)C)n1`, the Potency result was “inactive”.

Turning to `O=NN1CCCCC1`, the Potency entry was “inactive”.

For `ClC(Cl)Br`, the Potency result is “inactive”.
